Test results taken from PubChem BioAssay (NCI).
Where “and” joins values, the source holds several entries; their conditions need not be identical. Equal values may be shown once. The panel holds about 83,000 compounds, 20% with a hit somewhere; the sample as a whole holds those more often.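 Testing used 96-well plates and a 48-hour single-concentration exposure. Example: -40 means 40% of the starting cells died.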 Unmarked numbers belong to inactive results. Calls of active or inactive are those of the source. The calls were made as follows: active = growth percent below 10; inactive = the rest.

Assays:
Test in all cases: NCI-60 one-dose screen, 48 h (100 = growth as untreated, 0 = no growth, -100 = all killed)
Details in all cases: 10 µM unless noted
SK-MEL-2 melanoma = tested on: SK-MEL-2 melanoma
EKVX NSCLC = tested on: EKVX NSCLC
SN12C renal = tested on: SN12C renal
UO-31 renal = tested on: UO-31 renal
TK-10 renal = tested on: TK-10 renal
ACHN renal = tested on: ACHN renal
CAKI-1 renal = tested on: CAKI-1 renal
A498 renal = tested on: A498 renal
HL-60(TB) leukemia = tested on: HL-60(TB) leukemia
CCRF-CEM leukemia = tested on: CCRF-CEM leukemia
MOLT-4 leukemia = tested on: MOLT-4 leukemia
SR leukemia = tested on: SR leukemia
RPMI-8226 leukemia = tested on: RPMI-8226 leukemia
OVCAR-8 ovarian = tested on: OVCAR-8 ovarian
OVCAR-5 ovarian = tested on: OVCAR-5 ovarian
SK-OV-3 ovarian = tested on: SK-OV-3 ovarian
IGROV1 ovarian = tested on: IGROV1 ovarian
OVCAR-3 ovarian = tested on: OVCAR-3 ovarian
HS 578T breast = tested on: HS 578T breast
OVCAR-4 ovarian = tested on: OVCAR-4 ovarian

Structure (SMILES)	growth (SK-MEL-2 melanoma)	growth (EKVX NSCLC)	growth (SN12C renal)	growth (UO-31 renal)	growth (TK-10 renal)	growth (ACHN renal)	growth (CAKI-1 renal)	growth (A498 renal)	growth (HL-60(TB) leukemia)	growth (CCRF-CEM leukemia)	growth (MOLT-4 leukemia)	growth (SR leukemia)	growth (RPMI-8226 leukemia)	growth (OVCAR-8 ovarian)	growth (OVCAR-5 ovarian)	growth (SK-OV-3 ovarian)	growth (IGROV1 ovarian)	growth (OVCAR-3 ovarian)	growth (HS 578T breast)	growth (OVCAR-4 ovarian)
O=NN1CCCCC1	105%	126%	98.7%	98.8%	110%	101%	107%	88.1%	110%	104%	115%	106%	114%	111%	104%	107%	116%	112%	97.3%	–
COc1ccc(N)cc1OC	106%	111%	89.2%	90.5%	120%	100%	99%	100%	114%	98.6%	112%	–	104%	115%	104%	113%	107%	108%	116%	96.8%
Cc1ccc(N2CCN(CCC#N)CC2)cc1	110%	95.5%	96%	82.6%	89.5%	101%	87.1%	137%	87%	92%	105%	99.3%	96.7%	97.3%	92.5%	93.4%	–	106%	135%	–
O=C(O)c1ccc(=O)[nH]c1	85.4% and 102%	111% and 98.7%	88.4% and 95.5%	92.2% and 88%	94.8% and 97.5%	100% and 106%	98.3%	63.4% and 107%	109% and 102%	106% and 95.4%	119% and 99.2%	87.7% and 105%	103% and 96.5%	101% and 103%	90.3% and 106%	98.9% and 93%	–	113% and 108%	98.5% and 102%	111% and 106%
O=[N+]([O-])c1cc(Cl)c(Cl)c([N+](=O)[O-])c1Cl	116%	122%	23.1%	5.47% (active)	80.7%	-30.1% (active)	-71.5% (active)	108%	22.2%	15%	13.3%	11.2%	29.7%	38.9%	107%	105%	–	10%	106%	29.3%
CC12CCC3C(CCC4CC(O)CCC43C)C1CCC2=O (centres undefined)	91.7%	73.4%	102%	94.1%	108%	109%	81.5%	162%	92.3%	107%	83.1%	86.1%	100%	99.9%	91.7%	126%	38.9%	100%	81.9%	–
CCOC(=O)c1cncn1C(C)c1ccccc1 (centres undefined)	105%	98.2%	102%	81%	95.2%	102%	94.6%	134%	104%	94.7%	94.5%	90.2%	105%	102%	105%	103%	–	109%	97.2%	109%
C/C(=C\c1ccn(-c2ccc(N)cc2F)n1)[C@@H]1C[C@@H]2O[C@]2(C)CCC[C@H](C)[C@H](O)[C@@H](C)C(=O)C(C)(C)[C@@H](O)CC(=O)O1	13.5%	46.7%	29.3%	29.1%	48.3%	38.9%	41.4%	0.324% (active)	3.32% (active)	12.9%	10.6%	13.8%	7.57% (active)	18.7%	23.5%	33.9%	34.8%	-4.43% (active)	-1.48% (active)	–
Cc1nc2ccccc2c(=O)n1-c1ccccc1F	105%	89.3%	95%	88.1%	98%	104%	96.4%	84.5%	89.3%	99.1%	96.9%	108%	102%	93.2%	102%	97.4%	–	107%	100%	99.3%
CCCC1CCCCC12C(=O)NC(=O)NC2=O (centres undefined)	105% and 99.8%	85.6%	101% and 106%	84.3% and 87.9%	92.9% and 107%	104% and 106%	94.8% and 99.6%	70.3% and 102%	121% and 94.2%	109% and 101%	110% and 97.1%	91.8%	95.9%	107% and 103%	97.8% and 107%	94.7% and 106%	111%	106% and 105%	91.8% and 106%	–
CCCN1C(=O)NC(=O)C(CC)(N2C(=O)c3c(F)c(F)c(F)c(F)c3C2=O)C1=O (centres undefined)	-65.2% (active)	-44.4% (active)	-72.7% (active)	-98.8% (active)	-76.4% (active)	-79.4% (active)	-89.9% (active)	-85.3% (active)	-80.1% (active)	-56.7% (active)	-79.6% (active)	-76.5% (active)	-30% (active)	-56.7% (active)	-88.1% (active)	-25.4% (active)	–	-96.4% (active)	-24.6% (active)	-43.1% (active)
N#CCC(=O)c1ccccc1	114%	99%	109%	79%	119%	106%	101%	117%	98.4%	110%	95.2%	107%	108%	96.5%	105%	105%	104%	102%	107%	–
COC(=O)C12C3C4C1C1C2C3C41NC(=O)c1csc([C@@H](C[C@H](C(C)C)N(C)C(=O)[C@@H](NC(=O)[C@H]2CCCCN2C)C2CC2)OC(C)=O)n1 (some centres undefined)	19.1%	60.2%	31.1%	45.6%	41.2%	36.4%	38.1%	-3.52% (active)	-37.4% (active)	16.5%	19.2%	19.1%	21.7%	18.9%	31.6%	7.71% (active)	32.7%	-4.31% (active)	28.1%	–
c1ccc(CCN2CCCCC2)nc1	111%	102%	93.5%	96.4%	103%	91.6%	89.4%	107%	78.4%	83.6%	92.9%	–	94.3%	108%	98.6%	99.2%	107%	111%	109%	99.3%
Cc1nnc([S-])o1.[Au+].c1ccc([PH+](c2ccccc2)c2ccccc2)cc1	47.9%	87.3%	40.8%	55.1%	102%	0.817% (active)	41.6%	90.5%	6.51% (active)	11.1%	38.6%	20.8%	17.2%	44.8%	110%	111%	20.9%	-61.4% (active)	30.4%	–
